In all, about 5,500 compounds went through this assay and about 2,000 (36%) were called active. Another 18% or so got no clear call; they are omitted. Cut-off read from the data, not from the text of the source: active = normalized growth mostly below about 0.91 (no sharp cut-off); inconclusive = no clear call, values can overlap the other calls; inactive = mostly above about 0.92. The list shows a part of the results.
Assay: chemical genetic growth profiling, strain panel (AID 1159580);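 note: tested at 20 µM; growth read once vehicle control cultures reached saturation at 30 °C; 1 = growth at the plate median or of vehicle wells; lower values mean less growth of the strain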
Details: S. cerevisiae deletion strains, growth OD

Measured: normalized growth

CCC(c1ccc(O)cc1)C(CC)c1ccc(O)cc1 (stereo not drawn)
inactive: locus YAL013W, strain DEP1, hits give low values 0.998 | locus YAL021C, strain ccr4, hits give low values 0.93 | locus YBL061C, strain skt5, hits give low values 0.982 | locus YBR021W, strain FUR4, hits give low values 0.972 | locus YBR023C, strain chs3, hits give low values 0.966 | locus YBR171W, strain sec66, hits give low values 0.993 | locus YBR229C, strain ROT2, hits give low values 0.993 | locus YBR231C, strain swc5, hits give low values 0.989 | locus YBR279W, strain paf1, hits give low values 0.95 | locus YCL016C, strain dcc1, hits give low values 0.95 | locus YCL029C, strain bik1, hits give low values 0.987 | locus YCL061C, strain MRC1, hits give low values 0.958 | locus YCL069W, strain vba3, hits give low values 0.951 | locus YCR088W, strain abp1, hits give low values 0.974 | locus YDL005C, strain med2, hits give low values 0.92 | locus YDL035C, strain GPR1, hits give low values 0.914 | locus YDL040C, strain nat1, hits give low values 0.998 | locus YDL074C, strain BRE1, hits give low values 0.878 | locus YDL101C, strain DUN1, hits give low values 0.989 | locus YDL134C, strain PPH21, hits give low values 0.998 | locus YDL185W, strain tfp1, hits give low values 0.995 | locus YDL192W, strain arf1, hits give low values 0.969 | locus YDR001C, strain nth1, hits give low values 0.997 | locus YDR101C, strain arx1, hits give low values 0.968 | locus YDR150W, strain NUM1, hits give low values 1.01 | locus YDR162C, strain NBP2, hits give low values 0.931 | locus YDR195W, strain ref2 1.02 | locus YDR297W, strain sur2, hits give low values 0.923 | locus YDR318W, strain mcm21, hits give low values 0.944 | locus YDR334W, strain swr1, hits give low values 1.02 | locus YDR335W, strain msn5, hits give low values 0.938 | locus YDR388W, hits give low values 0.966 | locus YDR392W, strain spt3, hits give low values 0.743 | locus YDR502C, strain sam2, hits give low values 0.959 | locus YEL037C, strain rad23, hits give low values 1 | locus YEL061C, strain CIN8 (second series), hits give low values 1 | locus YEL061C, strain CIN8, hits give low values 1 | locus YER016W, strain bim1, hits give low values 0.94 | locus YER110C, hits give low values 1.01 | locus YER111C, strain swi4, hits give low values 1 | locus YER155C, strain BEM2 (second series), hits give low values 0.942 | locus YER155C, strain BEM2, hits give low values 1.02 | locus YER167W, strain BCK2, hits give low values 0.972 | locus YFR010W, strain ubp6, hits give low values 0.957 | locus YGL078C, strain dbp3, hits give low values 0.976 | locus YGL086W, strain mad1, hits give low values 0.958 | locus YGL167C, strain pmr1, hits give low values 0.987 | locus YGL227W, strain vid30, hits give low values 0.994 | locus YGL248W, strain PDE1, hits give low values 0.998 | locus YGL253W, strain hxk2, hits give low values 0.953 | locus YGR078C, strain PAC10, hits give low values 0.952 | locus YGR135W, strain pre9, hits give low values 0.968 | locus YGR229C, strain SMI1, hits give low values 0.813 | locus YGR252W, strain gcn5, hits give low values 0.902 | locus YHR027C, strain rpn1, hits give low values 0.933 | locus YHR030C, strain SLT2, hits give low values 0.993 | locus YHR079C, strain IRE1 (second series), hits give low values 0.971 | locus YHR094C, strain hxt1, hits give low values 0.999 | locus YHR129C, strain ARP1, hits give low values 1.01 | locus YHR142W, strain chs7, hits give low values 0.911 | locus YHR200W, strain rpn10, hits give low values 0.981 | locus YIL073C, strain SPO22, hits give low values 0.951 | locus YIL125W, strain kgd1, hits give low values 0.994 | locus YIR030C, strain dcg1, hits give low values 1.01 | locus YJL092W, strain hpr5, hits give low values 0.967 | locus YJL095W, strain BCK1, hits give low values 0.855 | locus YJL115W, strain asf1, hits give low values 1.02 | locus YJL134W, strain LCB3, hits give low values 0.999 | locus YJL154C, strain vps35, hits give low values 0.996 | locus YJL168C, strain set2, hits give low values 0.994 | locus YJL187C, strain SWE1 (second series), hits give low values 0.964 | locus YJR043C, strain POL32, hits give low values 0.999
active: locus YAL026C, strain drs2, hits give low values 0.835 | locus YAL030W, strain snc1, hits give low values 0.918 | locus YBR009C, strain hhf1, hits give low values 0.77 | locus YCL011C, strain gbp2, hits give low values 0.858 | locus YDR069C, strain doa4, hits give low values 0.894 | locus YDR137W, strain rgp1, hits give low values 0.415 | locus YDR159W, strain sac3, hits give low values 0.723 | locus YEL003W, strain gim4, hits give low values 0.891 | locus YER015W, strain faa2, hits give low values 0.901 | locus YGL173C, strain kem1, hits give low values 0.825 | locus YGL240W, strain doc1, hits give low values 0.863 | locus YHR013C, strain ard1, hits give low values 1.21 [resistant] | locus YJL095W, strain BCK1 (second series), hits give low values 0.799 | locus YJL129C, strain trk1, hits give low values 0.675 | locus YJL164C, strain tpk1, hits give low values 0.687 | locus YJL166W, strain qcr8, hits give low values 0.812
